Test results taken from PubChem BioAssay (EPA / NIEHS).
Where “and” joins values, the source holds several entries; their conditions need not be identical. Equal entries are not always repeated. Where a structure was tested more than once in an assay, its records may differ in their call. Calls of active or inactive are those of the source. How the source made its calls: active means hit-call score of the fitted dose curve at least 0.9, where 1 is the maximum; inactive means score below 0.9.

How the values were obtained:
[1] = read-out: Interleukin-6 (IL6), IL6 (gene 3569); test: BSK_CASM3C_IL6: BioMAP Diversity Plus: CASM3C Assay for Interleukin-6 (IL6) Biomarker Activity for (AID 2283040); settings: primary human coronary artery smooth muscle cells; actives raise or lower the signal
[2] = read-out: Tissue plasminogen activator (tPA), PLAT (gene 5327); test: BSK_BE3C_tPA: BioMAP Diversity Plus: BE3C Assay for Tissue plasminogen activator (tPA) Biomarker Activity (AID 2283041); settings: primary human bronchial epithelial cells; actives raise or lower the signal;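 on outcome: tPA level quantified by ELISA one day after compound addition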
Method in brief: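 Bidirectional curve fitting relative to DMSO defined activity, with tPA detected by ELISA in chemically treated human bronchial epithelial primary cells at 24 hours.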

[3] = read-out: Interleukin-8 (IL8), CXCL8 (gene 3576); test: BSK_CASM3C_IL8: BioMAP Diversity Plus: CASM3C Assay for Interleukin-8 (IL8) Biomarker Activity (AID 2283042); settings: primary human coronary artery smooth muscle cells; actives raise or lower the signal;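 further: IL-8 protein level quantified by ELISA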
[4] = read-out: Human Leukocyte Antigen - DR isotype (HLADR), HLA-DRA (gene 3122); test: BSK_CASM3C_HLADR: BioMAP Diversity Plus: CASM3C Assay for Human Leukocyte Antigen - DR isotype (HLADR) Biomarker Activity (AID 2283043); settings: primary human coronary artery smooth muscle cells; actives raise or lower the signal;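 further: cell-surface HLA-DR protein level quantified by ELISA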
[5] = read-out: Macrophage colony-stimulating factor (MCSF), CSF1 (gene 1435); test: BSK_CASM3C_MCSF: BioMAP Diversity Plus: CASM3C Assay for Macrophage colony-stimulating factor (MCSF) Biomarker Activity (AID 2283044); settings: primary human coronary artery smooth muscle cells; actives raise or lower the signal;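 further: M-CSF protein amount quantified by ELISA after 24 h exposure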
[6] = read-out: Low-density lipoprotein receptor (LDLR), LDLR (gene 3949); test: BSK_CASM3C_LDLR: BioMAP Diversity Plus: CASM3C Assay for Low-density lipoprotein receptor (LDLR) Biomarker Activity (AID 2283045); settings: primary human coronary artery smooth muscle cells; actives raise or lower the signal;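 further: LDLR protein level on the cell surface quantified by ELISA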
[7] = read-out: Monocyte Chemoattractant Protein-1 (MCP1), CCL2 (gene 6347); test: BSK_CASM3C_MCP1: BioMAP Diversity Plus: CASM3C Assay for Monocyte Chemoattractant Protein-1 (MCP1) Biomarker Activity (AID 2283046); settings: primary human coronary artery smooth muscle cells; actives raise or lower the signal;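 further: MCP-1 level quantified by ELISA 24 h after dosing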
[8] = BSK_CASM3C_Proliferation: Cell Proliferation Assessment in the BioMAP Diversity Plus: CASM3C Assay (AID 2283047); settings: primary human coronary artery smooth muscle cells;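 further: sulforhodamine B total protein stain as relative cell number at 560 nm; sub-confluent cells exposed 48 h before staining; fitted both ways against DMSO so gain or loss of cell number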
[9] = read-out: Monokine induced gamma interferon (MIG), CXCL9 (gene 4283); test: BSK_CASM3C_MIG: BioMAP Diversity Plus: CASM3C Assay for Monokine induced gamma interferon (MIG) Biomarker Activity (AID 2283048); settings: primary human coronary artery smooth muscle cells; actives raise or lower the signal;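 further: MIG protein level measured by ELISA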
[10] = read-out: serum amyloid A (SAA), SAA1 (gene 6288); test: BSK_CASM3C_SAA: BioMAP Diversity Plus: CASM3C Assay for serum amyloid A (SAA) Biomarker Activity (AID 2283049); settings: primary human coronary artery smooth muscle cells; actives raise or lower the signal;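 further: SAA protein level quantified by ELISA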
[11] = BSK_CASM3C_SRB: Viability Assessment in the BioMAP Diversity Plus: CASM3C Assay (AID 2283050); settings: primary human coronary artery smooth muscle cells;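 further: total protein by SRB staining as cytotoxicity measure in parallel cultures; cells exposed to compound for 24 h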
[12] = read-out: Thrombomodulin, THBD (gene 7056); test: BSK_CASM3C_Thrombomodulin: BioMAP Diversity Plus: CASM3C Assay for Thrombomodulin Biomarker Activity (AID 2283051); settings: primary human coronary artery smooth muscle cells; actives raise or lower the signal;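 further: thrombomodulin protein level measured by ELISA 24 h after dosing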
[13] = read-out: Tissue Factor, F3 (gene 2152); test: BSK_CASM3C_TissueFactor: BioMAP Diversity Plus: CASM3C Assay for Tissue Factor Biomarker Activity (AID 2283052); settings: primary human coronary artery smooth muscle cells; actives raise or lower the signal;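 further: cell surface tissue factor protein level read by ELISA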
[14] = read-out: Interferon-gamma inducible Protein 10 (IP10), CXCL10 (gene 3627); test: BSK_hDFCGF_IP10: BioMAP Diversity Plus: hDFCGF Assay for Interferon-gamma inducible Protein 10 (IP10) Biomarker Activity (AID 2283053); settings: primary human foreskin fibroblasts; actives raise or lower the signal
Method in brief: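 IP-10 levels, quantified by ELISA, are taken from human foreskin fibroblast cultures 24 h after chemical treatment, with DMSO serving as negative control and baseline for bidirectional analysis.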

[15] = read-out: Urokinase-type plasminogen activator receptor (uPAR), PLAUR (gene 5329); test: BSK_CASM3C_uPAR: BioMAP Diversity Plus: CASM3C Assay for Urokinase-type plasminogen activator receptor (uPAR) Biomarker Activity (AID 2283054); settings: primary human coronary artery smooth muscle cells; actives raise or lower the signal;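 further: cell-surface uPAR protein level quantified by ELISA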
[16] = read-out: Vascular cell adhesion molecule 1 (VCAM1), VCAM1 (gene 7412); test: BSK_CASM3C_VCAM1: BioMAP Diversity Plus: CASM3C Assay for Vascular cell adhesion molecule 1 (VCAM1) Biomarker Activity (AID 2283055); settings: primary human coronary artery smooth muscle cells; actives raise or lower the signal;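 further: VCAM-1 protein level quantified by ELISA on the cells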
[17] = read-out: Collagen III, COL3A1 (gene 1281); test: BSK_hDFCGF_CollagenIII: BioMAP Diversity Plus: hDFCGF Assay for Collagen III Biomarker Activity (AID 2283056); settings: primary human foreskin fibroblasts; actives raise or lower the signal
Method in brief: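 hDFCGF primary human dermal fibroblasts; 24 h chemical exposure; collagen III by ELISA; bidirectional curve fit vs DMSO baseline (gain or loss of signal).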

[18] = read-out: Epidermal growth factor receptor (EGFR), EGFR (gene 1956); test: BSK_hDFCGF_EGFR: BioMAP Diversity Plus: hDFCGF Assay for Epidermal growth factor receptor (EGFR) Biomarker Activity (AID 2283057); settings: primary human foreskin fibroblasts; actives raise or lower the signal
Method in brief: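 Measured by ELISA: EGFR levels on primary human foreskin fibroblasts 24 h after chemical treatment, analysed relative to DMSO with bidirectional fitting.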

[19] = read-out: Interleukin-8 (IL8), CXCL8 (gene 3576); test: BSK_hDFCGF_IL8: BioMAP Diversity Plus: hDFCGF Assay for Interleukin-8 (IL8) Biomarker Activity (AID 2283058); settings: primary human foreskin fibroblasts; actives raise or lower the signal
Method in brief: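 ELISA read-out of IL-8 from primary human foreskin fibroblast cultures taken 24 h after dosing; values are bidirectional fits relative to DMSO vehicle.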

[20] = BSK_hDFCGF_Proliferation: Cell Proliferation Assessment in the BioMAP Diversity Plus: hDFCGF Assay (AID 2283059); settings: primary human foreskin fibroblasts;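 further: curves fitted for both rise and fall of signal versus DMSO baseline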
Method in brief: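 Sub-confluent human foreskin fibroblast cultures receive test chemical […]. Relative cell number is quantified by sulforhodamine B staining (0.1%, after 10% TCA fixation) at 560 nm, with bidirectional fitting referenced to DMSO.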

Structure (SMILES): OCC(F)(F)C(F)(F)C(F)(F)C(F)F
- outcome [1]: inactive
- outcome [2]: inactive
- outcome [3]: inactive
- outcome [4]: inactive
- outcome [5]: inactive
- AC50 [6]: 0.292 µM (active)
- outcome [6]: inactive
- outcome [7]: inactive
- outcome [8]: inactive
- outcome [9]: inactive
- outcome [10]: inactive
- outcome [11]: inactive
- outcome [12]: inactive
- outcome [13]: inactive
- outcome [14]: inactive
- outcome [15]: inactive
- outcome [16]: inactive
- outcome [17]: inactive
- outcome [18]: inactive
- outcome [19]: inactive
- outcome [20]: inactive

Structure (SMILES): Oc1ccc(Nc2ccccc2)cc1
- outcome [1]: inactive
- outcome [2]: inactive
- outcome [3]: inactive
- AC50 [4]: 2.54 µM (active)
- outcome [5]: inactive
- AC50 [6]: 2.43 µM (active)
- outcome [7]: inactive
- AC50 [8]: 30.1 µM (active)
- outcome [9]: inactive
- outcome [10]: inactive
- outcome [11]: inactive
- AC50 [12]: 5.45 µM (active)
- AC50 [13]: 11 µM (active)
- outcome [14]: inactive
- outcome [15]: inactive
- outcome [16]: inactive
- outcome [17]: inactive
- outcome [18]: inactive
- outcome [19]: inactive
- AC50 [20]: 26.5 µM (active)

Structure (SMILES): C=CC(F)(F)C(F)(F)C(F)(F)C(F)(F)C(F)(F)C(F)(F)C(F)(F)C(F)(F)F
- outcome [1]: inactive
- outcome [2]: inactive
- outcome [3]: inactive
- outcome [4]: inactive
- outcome [5]: inactive
- outcome [6]: inactive
- outcome [7]: inactive
- outcome [8]: inactive
- outcome [9]: inactive
- outcome [10]: inactive
- outcome [11]: inactive
- outcome [12]: inactive
- outcome [13]: inactive
- outcome [14]: inactive
- outcome [15]: inactive
- outcome [16]: inactive
- outcome [17]: inactive
- AC50 [18]: 0.27 µM (active)
- outcome [18]: inactive
- outcome [19]: inactive
- outcome [20]: inactive

Structure (SMILES): C=C(C)C(=O)OCC(F)(F)C(F)(F)C(F)(F)F
- outcome [1]: inactive
- outcome [2]: inactive
- outcome [3]: inactive
- outcome [4]: inactive
- outcome [5]: inactive
- outcome [6]: inactive
- outcome [7]: inactive
- outcome [8]: inactive
- outcome [9]: inactive
- outcome [10]: inactive
- outcome [11]: inactive
- outcome [12]: inactive
- outcome [13]: inactive
- outcome [14]: inactive
- outcome [15]: inactive
- outcome [16]: inactive
- outcome [17]: inactive
- outcome [18]: inactive
- outcome [19]: inactive
- outcome [20]: inactive

Structure (SMILES): CC(=O)Nc1ccc(N=Nc2cc(C)ccc2O)cc1
- outcome [1]: inactive
- outcome [2]: inactive
- outcome [3]: inactive
- outcome [4]: inactive
- outcome [5]: inactive
- outcome [6]: inactive
- outcome [7]: inactive
- outcome [8]: inactive
- outcome [9]: inactive
- outcome [10]: inactive
- outcome [11]: inactive
- outcome [12]: inactive
- outcome [13]: inactive
- AC50 [14]: 34.1 µM (active)
- outcome [15]: inactive
- AC50 [16]: 9.54 µM (active)
- outcome [17]: inactive
- outcome [18]: inactive
- outcome [19]: inactive
- AC50 [20]: 20 µM (active)

Structure (SMILES): CCCCCCCCC(F)(F)C(F)(F)C(F)(F)C(F)(F)C(F)(F)C(F)(F)F
- outcome [1]: inactive
- outcome [2]: inactive
- outcome [3]: inactive
- outcome [4]: inactive
- outcome [5]: inactive
- outcome [6]: inactive
- outcome [7]: inactive
- outcome [8]: inactive
- outcome [9]: inactive
- outcome [10]: inactive
- outcome [11]: inactive
- outcome [12]: inactive
- outcome [13]: inactive
- outcome [14]: inactive
- outcome [15]: inactive
- outcome [16]: inactive
- outcome [17]: inactive
- outcome [18]: inactive
- outcome [19]: inactive
- outcome [20]: inactive

Structure (SMILES): CCCCC(CC)COP(=O)(O)OCC(CC)CCCC (stereo not given)
- outcome [1]: inactive
- AC50 [2]: 25.9 µM (active) and 14.4 µM (active)
- outcome [3]: inactive
- outcome [4]: inactive
- outcome [5]: inactive
- outcome [6]: inactive
- outcome [7]: inactive
- outcome [8]: inactive
- outcome [9]: inactive
- outcome [10]: inactive
- outcome [11]: inactive
- outcome [12]: inactive
- outcome [13]: inactive
- AC50 [14]: 24.9 µM (active) and 28.3 µM (active)
- outcome [15]: inactive
- AC50 [16]: 0.988 µM (active)
- outcome [16]: inactive
- AC50 [17]: 26.9 µM (active) and 27.5 µM (active)
- AC50 [18]: 20 µM (active)
- outcome [18]: inactive
- outcome [19]: inactive
- AC50 [20]: 32.9 µM (active) and 34.6 µM (active)

Structure (SMILES): O=C(O)C=C(C(F)(F)F)C(F)(F)F
- AC50 [1]: 13.2 µM (active) and 1.37 µM (active)
- AC50 [2]: 8.7 µM (active) and 1.53 µM (active)
- outcome [3]: inactive
- AC50 [4]: 9.93 µM (active) and 597 nM (active)
- outcome [5]: inactive
- outcome [6]: inactive
- outcome [7]: inactive
- AC50 [8]: 30 µM (active)
- AC50 [9]: 27.4 µM (active) and 220 nM (active)
- outcome [10]: inactive
- outcome [11]: inactive
- outcome [12]: inactive
- outcome [13]: inactive
- outcome [14]: inactive
- outcome [15]: inactive
- AC50 [16]: 12.5 µM (active) and 5.23 µM (active)
- outcome [17]: inactive
- outcome [18]: inactive
- outcome [19]: inactive
- AC50 [20]: 21.9 µM (active)
- outcome [20]: inactive

Structure (SMILES): O=C(O)C(F)(OC(F)(F)C(F)(OC(F)(F)C(F)(F)C(F)(F)F)C(F)(F)F)C(F)(F)F (stereo not given)
- outcome [1]: inactive
- outcome [2]: inactive
- outcome [3]: inactive
- outcome [4]: inactive
- outcome [5]: inactive
- outcome [6]: inactive
- outcome [7]: inactive
- outcome [8]: inactive
- outcome [9]: inactive
- outcome [10]: inactive
- outcome [11]: inactive
- outcome [12]: inactive
- outcome [13]: inactive
- outcome [14]: inactive
- outcome [15]: inactive
- outcome [16]: inactive
- outcome [17]: inactive
- outcome [18]: inactive
- outcome [19]: inactive
- outcome [20]: inactive

Structure (SMILES): FC(F)(Br)C(F)(F)C(F)(F)C(F)(F)C(F)(F)C(F)(F)Br
- outcome [1]: inactive
- outcome [2]: inactive
- outcome [3]: inactive
- outcome [4]: inactive
- outcome [5]: inactive
- outcome [6]: inactive
- outcome [7]: inactive
- outcome [8]: inactive
- outcome [9]: inactive
- outcome [10]: inactive
- outcome [11]: inactive
- outcome [12]: inactive
- outcome [13]: inactive
- outcome [14]: inactive
- outcome [15]: inactive
- outcome [16]: inactive
- outcome [17]: inactive
- outcome [18]: inactive
- outcome [19]: inactive
- outcome [20]: inactive
